The campaign covered roughly 6,200 compounds. About 2,900 (47%) were called active. No stated cut-off is given here; in the data, active means inhibition above about 50%; inactive means the rest. The set was probably picked from earlier hits. The list shows a part of the results.
Test: Mycobacterium tuberculosis growth inhibition, primary screen (AID 1259343)
Details: inhibition: at 10 µM, active compounds read high; outcome: 10 uM

| Structure (SMILES) | inhibition |
| --- | --- |
| CCn1c2ccccc2c2nc3ccccc3nc21 | -25.2% (inactive) |
| Cc1cc(NC(=O)c2csc(-c3ccc(Cl)cc3)n2)n[nH]1 | 74.4% (active) |
| COc1ccccc1C1(O)CCN(CCCn2c3ccccc3c3ccccc32)CC1 | 51.9% (active) |
| Cc1cc(S(=O)(=O)Nc2ccc(F)c(Cl)c2)c(C)s1 | 30.5% (inactive) |
| Fc1ccc(-n2nnc3c(SCc4cccc(F)c4)ncnc32)cc1 | -31.5% (inactive) |
| CC(=NNC(=O)c1cc(-c2ccc(Cl)s2)[nH]n1)c1ccccc1O | 40.9% (inactive) |
| CCCc1cc(=O)[nH]c(-n2nc(C)cc2NC(=O)Cc2cccc3ccccc23)n1 | 100% (active) |
| CC(NC(=O)c1ccc([N+](=O)[O-])o1)C1CC2CCC1C2 (configuration not stated) | 101% (active) |
| COc1ccccc1/C=C/C=C1N=C(/C=C/c2ccc(C)cc2)OC\1=O | 81.8% (active) |
| COc1ccc(CCC(=O)Nc2cc(C)nn2-c2nc(C)cc(=O)[nH]2)cc1 | 101% (active) |
| CCCn1cc(NC(=O)c2cc(-c3ccccc3)on2)cn1 | 85.3% (active) |
| COCCn1c(=S)[nH]c2sc3c(c2c1=O)CCC(C)C3 (configuration not stated) | -21.7% (inactive) |
| CCCn1nc(C)c(CNc2ccc(Br)cc2)c1C | 20% (inactive) |
| FC(F)(F)c1ccc2c(c1)Oc1sc(Cl)cc1NC2=S | 92% (active) |
| O=C(Cn1ncc(Cl)c(Cl)c1=O)c1ccc2c(c1)CCC2 | 82.8% (active) |
| O=C(NCc1ccncc1)c1ccc(-c2ccc(C3CCCCC3)cc2)s1 | 8.46% (inactive) |
| O=C(NN=Cc1c[nH]c2ccc(Br)cc12)C1CC1 | 13.7% (inactive) |
| CC(C)(C)OC(=O)Nc1ccc(Nc2cc(-c3ccc(F)c(F)c3)ncn2)cc1 | 16.4% (inactive) |
| O=C(Oc1ccc2ccccc2c1)c1cccs1 | 86.7% (active) |
| O=C(Nc1ccc(Oc2ccc(Cl)cc2)c(Cl)c1)c1cc(I)cc(I)c1O | 101% (active) |
| CC(C)COc1ccc(NC(=O)c2ccnnc2)cc1Cl | 50.1% (active) |
| N#CCSc1nnc(-c2ccc3c(c2)OCO3)o1 | 97.5% (active) |

| Structure (SMILES) | inhibition |
| --- | --- |
| O=C(c1cccs1)c1coc2ccc(Cl)cc2c1=O | 43.6% (inactive) |
| CC(=O)Nc1cc(C)nn1-c1nc(C)c(C)c(=O)[nH]1 | 101% (active) |
| CC1CCc2sc(-c3nnc(SCc4nc(-c5cccs5)no4)o3)cc2C1 (configuration not stated) | 5.99% (inactive) |
| Cc1cc(=O)[nH]c(-n2nc(C)cc2NC(=O)c2cccc(C(F)(F)F)c2)n1 | 102% (active) |
| CCCCc1ccc(NC(=O)COC(=O)C23CCC(=O)N2CCS3)cc1 (configuration not stated) | 95.3% (active) |
| Cc1cc(NC(=O)C23CC4CC(CC(C4)C2)C3)n(-c2nc3c(c(=O)[nH]2)CCC3)n1 | 101% (active) |
| Cn1cc(-c2nc(C(=O)NC34CC5CC(CC(C5)C3)C4)cs2)cn1 | 31.8% (inactive) |
| O=C1OCC(CO)(CO)N=C1NNc1ccc(Cl)cc1 | 81.8% (active) |
| COc1ccc2c(C)nc(N=C(N)N)nc2c1 | 38.5% (inactive) |
| C(=NNc1nc2ccccc2[nH]1)C(=NNc1nc2ccccc2[nH]1)c1ccccc1 | 79.8% (active) |
| CCc1ccc(N2C(=O)C3N=NN(Cc4ccccc4C)C3C2=O)cc1 (configuration not stated) | 76.5% (active) |
| Cc1cc(=O)[nH]c(-n2nc(-c3cccs3)cc2N)n1 | -45.8% (inactive) |
| CC1CCCCC1NC(=O)Cn1ccc(C(F)(F)F)n1 (configuration not stated) | 94.9% (active) |
| O=C(Nn1cc([N+](=O)[O-])cn1)c1cccc(COc2ccc(Br)cc2)c1 | 78.8% (active) |
| CS(=O)(=O)N=C1C=C(S(=O)(=O)c2ccccc2)C(=O)c2ccccc21 | 30.9% (inactive) |
| COc1ccc(COc2ccc(N(C)C(N)=O)cc2)c(Cl)c1 | 15.9% (inactive) |
| CCOc1ccc(-c2n[nH]c(=S)o2)cc1 | 48.7% (inactive) |
| O=C(C=Cc1cccs1)NC1CCCCC1 | 37% (inactive) |
| CSc1ccc(NC(=O)CN(C)Cc2ccc3c(c2)OCO3)cc1 | 72.3% (active) |
| Nc1cnn(Cc2ccc(Br)cc2)c1 | 94.8% (active) |
| CC(C)Cc1cc(C(=O)N2C[C@@H]3[C@H](C2)[C@H]2CC[C@@H]3O2)on1 | 83.1% (active) |
| CC(C)Oc1ccc(Nc2nccc3[nH]c(-c4ccccc4)cc23)cc1 | 92.6% (active) |

| Structure (SMILES) | inhibition |
| --- | --- |
| CCc1c(C)nc(-n2nc(C)cc2NC(=O)c2ccc(OC)cc2OC)[nH]c1=O | -4.11% (inactive) |
| Fc1ccc(-c2nnn(CCCc3n[nH]c(Cc4ccccc4)n3)n2)cc1 | 37.6% (inactive) |
| COc1ccc(OCCCOc2ccc([N+](=O)[O-])cc2Cl)cc1 | 37.7% (inactive) |
| Cc1nnc(NC(=O)c2ccc(C(F)(F)F)cc2)o1 | 101% (active) |
| CC1CN(c2ccc(-c3nnc(Br)s3)cc2)CC(C)(C)O1 (configuration not stated) | 10.5% (inactive) |
| COC(=O)C(Cc1ccc(OCCn2c(=O)sc3cc(C(=O)c4ccccc4)ccc32)cc1)C(=O)OC | 51.7% (active) |
| O=C1OC2(CCCCC2)OC(=O)C1=CNc1ccc2ccccc2c1 | 48.9% (inactive) |
| N#CC(c1ccccc1)c1cnn(-c2ccccc2)c(=O)c1Cl (configuration not stated) | 101% (active) |
| CN=c1scc(-c2ccccc2F)n1N=Cc1cccc(F)c1 | 98.1% (active) |
| CCCCNC(=O)NCC12CC3CC(CC(C3)C1)C2 | 74.1% (active) |
| Cc1nc(-c2ccc(Cl)cc2)nc(N2CCNCC2)c1Cc1ccccc1 | 97.6% (active) |
| Cc1cc(S(=O)(=O)NC2CCCCC2C)ccc1Cl (configuration not stated) | 14.4% (inactive) |
| N#CCSc1nc2c(c(C3CC=CCC3)c1C#N)CCC2 (configuration not stated) | 66.1% (active) |
| Cn1cc(C(=O)Nc2cccc(C(F)(F)F)c2)c2[nH]c(=O)n(-c3ccc(F)cc3)c(=O)c21 | 24.6% (inactive) |
| COc1ccc(-c2ccc(S(=O)(=O)N3CCCCCC3)cc2)cc1 | 81.1% (active) |
| CS(=O)(=O)N(c1ccccc1Cl)S(=O)(=O)c1ccc(Cl)c([N+](=O)[O-])c1 | 70.4% (active) |
| Cc1ccc(NC2CCCN(C(=O)c3cccs3)C2)cc1C (configuration not stated) | 59.6% (active) |
| O=C(Nc1ccc(SC2CCCC2)cc1)c1ccc(=O)[nH]c1 | 53.3% (active) |
| CCOC(=O)C(C#N)=CNc1nc2c(s1)CC(C)CC2 (configuration not stated) | 23.7% (inactive) |
| Clc1ccccc1CSc1ncnc2c1nnn2Cc1ccccc1 | -14.6% (inactive) |
| CSCCC(=O)N1CCCC(C(=O)Nc2ccc(-c3cccc(F)c3)cc2)C1 (configuration not stated) | 36.2% (inactive) |
| COc1ccc(C2C=C(c3ccc(Cl)cc3)Nc3nnnn32)cc1 (configuration not stated) | 7.81% (inactive) |

| Structure (SMILES) | inhibition |
| --- | --- |
| CC(C)(C)n1ncc(NCc2cccc3c2OCO3)c(Cl)c1=O | 27.4% (inactive) |
| CC1(C)C(C=C(Cl)Cl)C1C(=O)OCc1cccc(Oc2ccccc2)c1 (configuration not stated) | -12.7% (inactive) |
| O=C1/C(=C\c2ccc(Cl)cc2)COc2ccccc21 | 93.1% (active) |
| Cc1ccc(Cl)c2sc(NCCN(C)C)nc12 | 36.2% (inactive) |
| CCCCCCCCNC(C)C(O)c1ccc(SC(C)C)cc1 (configuration not stated) | 3.63% (inactive) |
| C(=C\c1ccccc1)/CSc1n[nH]c(-c2cccnc2)n1 | 96.6% (active) |
| CCCc1ccc(C(O)c2ncc(-c3ccccc3)[nH]2)cc1 (configuration not stated) | 36.8% (inactive) |
| O=C(NCC1CCCCO1)c1cc(COc2c(F)cccc2F)on1 (configuration not stated) | 65.1% (active) |
| Cc1ccc(CSc2ncnc3c2nnn3Cc2ccccc2)cc1 | -28.1% (inactive) |
| COc1ccc(Cl)cc1NCC(=O)N1CCc2sccc2C1 | 83.7% (active) |
| O=c1c2ccccc2ncn1CCCCSc1ccccc1 | 89.1% (active) |
| Fc1ccc(N=c2scc(-c3ccc(OC(F)F)cc3)n2C2CC2)cc1 | 53.9% (active) |
| Cc1ccc(CN(C)c2ccc(C(=O)O)cc2)cc1 | 51.7% (active) |
| CN1CCCc2cc(NC(=O)NCCC(=O)NC3CCCC3)ccc21 | 0.23% (inactive) |
| CC(=O)/C(=N/Nc1ccccc1[N+](=O)[O-])Oc1ccc(Br)cc1 | -28.4% (inactive) |
| COc1ccccc1CN(C(=O)Nc1ccccc1Cl)C1CC1 | 78.5% (active) |
| Cc1ccc(C(=O)C(C#N)C(=O)C2CCCC(C(F)(F)F)C2)s1 (configuration not stated) | 101% (active) |
| OCC1(Cc2ccccc2F)CCCN(c2noc(-c3ccccc3)n2)C1 (configuration not stated) | 17.3% (inactive) |
| CN(C)N=Nc1nc[nH]c1C(N)=O | 70% (active) |
| CCOC(=O)/C=C/c1c([N+](=O)[O-])sc(Br)c1Br | 103% (active) |
| Cc1cc(C)cc(NC(=O)CCC(=O)c2ccc3ccccc3c2)c1 | 72.2% (active) |
| CSc1ccccc1NS(=O)(=O)c1ccc2ccccc2c1 | 11.2% (inactive) |

| Structure (SMILES) | inhibition |
| --- | --- |
| CC(C)(C)c1ccc2c(c1)OCC(C(=O)Nc1nc(-c3ccncc3)cs1)O2 (configuration not stated) | 84.6% (active) |
| CCN=c1scc(-c2ccc(C)cc2)n1N=C(C)c1ccc(C)o1 | 42.6% (inactive) |
| COc1ccc(COc2ccc(Cl)cc2C(N)=O)cc1F | 27.6% (inactive) |
| C=CCOc1ccc(C2c3c(oc4ccc(C)cc4c3=O)C(=O)N2c2nccs2)cc1 (configuration not stated) | -15.9% (inactive) |
| CCc1ccc(CN(C)C(=O)c2cc(COc3cncc(Cl)c3)on2)cc1 | inactive |
| Fc1ccccc1-c1noc2nc(NC3CC3)ccc12 | 70.5% (active) |
| O=S1(=O)C(c2ccccc2)=CC1c1ccccc1 (configuration not stated) | 49.3% (inactive) |
| O=C(NC(=S)Nc1cccc(C(F)(F)F)c1)c1ccc(Br)o1 | -5.04% (inactive) |
| CC(Nc1cc(N2CCNCC2)ccc1[N+](=O)[O-])C12CC3CC(CC(C3)C1)C2 (configuration not stated) | 59.9% (active) |
| Cc1nn(-c2ccccc2)c(Cl)c1C(=O)Nc1cccc(C(F)(F)F)c1 | 38.3% (inactive) |
| Cc1cc(N)n(-c2nc3c(cnn3-c3ccc(C)c(C)c3)c(=O)[nH]2)n1 | 33.8% (inactive) |
| O=C(c1ccc2c(c1)CCO2)N1CCOC(c2ccc(Cl)c(Cl)c2)C1 (configuration not stated) | 7.26% (inactive) |
| CCOc1ccc(N=C(Nc2ccc(OCC)cc2)SC)cc1 | -1.39% (inactive) |
| Cc1cc(C)cc(N2C(=O)C3N=NN(c4ccc(Br)c(C)c4)C3C2=O)c1 (configuration not stated) | 89% (active) |
| COc1ccc(OCCOc2ccc(C)cc2)cc1 | inactive |
| Cc1ccc(-c2ccc(=O)n(Cc3ccccc3F)n2)cc1 | 28.8% (inactive) |
| O=C(NCC1CCN(c2ccccc2)C1)N1CCCC1C1CCCC1 (configuration not stated) | 67.7% (active) |
| CC(NC(=O)C/C=C/c1cccc(F)c1)C(O)Cc1ccccc1 (configuration not stated) | 15.7% (inactive) |
| CN(Cc1ccsc1)C(=O)CCc1nnc(CCCc2ccccc2)o1 | inactive |

From PubChem BioAssay AID1259343 (VanderVen Lab, College of Veterinary Medicine, Cornell …, 2017)
